Rows were chosen to be rich in hits. Some 14% of all compounds tested hit in one or more screens of this group.
USP17 inh = inhibitors of human USP17 deubiquitinase; inhibition, % at 50 µM; 47,000 compounds, 6.5% hits; A8MUK1; purified USP17, Ub-rhodamine cleavage fluorescence, 3 h; AID 1645855
Target sequence (A8MUK1 whole entry, looked up): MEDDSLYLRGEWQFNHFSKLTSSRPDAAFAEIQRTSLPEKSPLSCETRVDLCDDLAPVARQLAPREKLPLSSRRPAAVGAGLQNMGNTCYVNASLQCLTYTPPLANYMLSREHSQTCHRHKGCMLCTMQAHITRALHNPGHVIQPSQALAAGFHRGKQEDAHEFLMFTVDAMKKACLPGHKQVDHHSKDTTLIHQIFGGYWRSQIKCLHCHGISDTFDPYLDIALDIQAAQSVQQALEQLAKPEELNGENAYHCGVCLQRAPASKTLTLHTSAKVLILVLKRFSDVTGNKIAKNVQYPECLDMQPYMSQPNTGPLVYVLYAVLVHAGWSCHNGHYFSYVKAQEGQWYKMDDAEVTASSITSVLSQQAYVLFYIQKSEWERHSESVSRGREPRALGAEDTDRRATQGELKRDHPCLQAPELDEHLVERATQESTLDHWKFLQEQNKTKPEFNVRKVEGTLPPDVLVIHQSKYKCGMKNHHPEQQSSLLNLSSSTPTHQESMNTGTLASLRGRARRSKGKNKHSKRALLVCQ
USP28 inh = inhibitors of human USP28 deubiquitinase; AID 1645857; purified USP28, Ub-rhodamine cleavage fluorescence, 30 min; 47,000 compounds, 3% hits; inhibition, % at 25 µM; Q96RU2
USP8 block = blocks human USP8 ubiquitin-rhodamine cleavage | P40818 | purified USP8, Ub-rhodamine cleavage fluorescence, 30 min | 47,000 compounds, 4.2% hits | inhibition, % at 20 µM
USP30 block = inhibitors of human USP30 deubiquitinase | AID 1645860 | inhibition, % at 25 µM | Q70CQ3 | 47,000 compounds, 5.3% hits | purified USP30, Ub-rhodamine cleavage fluorescence
USP10 inh = inhibitors of human USP10 deubiquitinase. purified USP10, Ub-rhodamine fluorescence, 60 min. AID 1645856. 47,000 compounds, 1.1% hits. inhibition, % at 20 µM. Q14694
Numbers stand for hits; . = inactive; / = not tested or not shown. Cut-off read from the data, not from the text of the source: active = inhibition above about 30%; inactive = the rest.

SMILES | USP17 inh | USP28 inh | USP8 block | USP30 block | USP10 inh
COCCCNC(=O)c1ccc(Cn2c(=O)c3ccccc3n(CC(=O)Nc3ccc4c(c3)OCCO4)c2=O)cc1 | . | . | 32 | . | .
Cn1c(-c2nnc(SCC(=O)NCCc3ccccc3)o2)cc2ccccc21 | 43 | . | . | 57 | .
Cc1onc(-c2ccccc2)c1C(=O)Nc1ccc2n[nH]nc2c1 | . | . | . | . | .
Cc1ccc(CN2Cc3cc4ccccc4nc3OC2=O)o1 | 41.6 | . | . | . | .
COc1ccc(CCNCc2cc3c(C(C)(C)C)nn(-c4ccccc4)c3[nH]c2=O)cc1OC | . | . | 45.8 | . | .
O=C(Nc1ccccc1C(F)(F)F)c1cccc(S(=O)(=O)Nc2cc(C(F)(F)F)ccc2Cl)c1 | . | . | . | . | 42.7
O=c1ccc(-c2nnc3c4ccccc4c(Cc4ccccc4)nn23)n[nH]1 | . | . | 59 | . | .
CCCCCn1c(=O)c2sccc2n2c(CCC(=O)NC3CCCCCC3)nnc12 | 35 | . | . | . | .
COc1cc(-n2c(=O)c3ccccc3n(CC(=O)NCCc3ccccc3)c2=O)cc(OC)c1OC | . | . | . | 35.4 | .
COc1c(C)c2c(c(O)c1C/C=C(\C)C(O)CC(=O)O)C(=O)OC2 (centres undefined) | . | . | . | 38 | .
Cc1ccc(CNC(=O)c2cc(=O)nc3sc(N4CCCCCC4)nn23)cc1 | . | . | . | 31 | .
O=C(COC(=O)c1cc(Cl)ccc1O)Nc1ccc2c(c1)OCCO2 | 60 | . | . | . | .
CC(=O)NC(Cc1ccc(F)cc1)C(=O)NC1CCN(C(=O)c2ccc(C)cc2)CC1 (centres undefined) | . | . | . | . | .
Cc1ccc(C(C)NC(=O)c2cccc(-c3cnc(N4CCCC4)nc3)c2)cc1 (centres undefined) | . | . | . | . | .
C=C(C)Cn1c(N2CCC(Cc3ccccc3)CC2)nc2c1c(=O)[nH]c(=O)n2C | . | . | . | 37 | .
CC(NC(=O)c1ccc(Cl)c(S(=O)(=O)NC2CC2)c1)c1cc2ccccc2o1 (centres undefined) | . | . | . | . | .
Cc1cc(Cl)ccc1NC(=O)CCc1nc(CSc2nnc(-c3ccco3)o2)no1 | . | . | . | . | .
Cc1ccccc1Cn1cc(SCC(=O)Nc2ccc(F)cc2)c2ccccc21 | . | . | . | . | .
CN1CCC(Nc2nnc(-c3nnc(C4CC4)o3)c3ccccc23)CC1 | . | . | . | . | .
COCCNc1nnc(Cc2ccccc2)c(=O)[nH]1 | . | . | . | . | .
CNC1C(O)COC(OC2C(N)CC(N)C(OC3OC(CO)C(O)C(O)C3N)C2O)C1O (centres undefined) | . | . | . | . | .
O=C(CN1C(=O)COc2cc(Cl)ccc21)NC1CC1 | . | . | . | . | .
Cc1ccc2[nH]cc(S(=O)(=O)c3ccc(C)c(F)c3)c(=O)c2c1 | 60 | . | . | . | .
Cc1sc(NC(=O)CN2CCCCC2)nc1-c1ccc2c(c1)CCN2C(=O)C1CCCCC1 | . | . | . | . | .
O=C(Nc1ccccc1)c1c(-c2ccccc2)c2c3n(c(-c4ccccc4)nn13)CCCC2 | / | . | . | . | .
SMILES | USP17 inh | USP28 inh | USP8 block | USP30 block | USP10 inh
COc1ccc(Cn2c(CO)cnc2SCC(=O)Nc2ccc(F)cc2)cc1 | . | . | . | . | .
Cc1ccc(OCc2nc3ccccc3n2Cc2ccc(F)cc2)cc1 | 34 | . | . | . | .
COc1ccc(NC(=O)CN2CC[C@@]3(O)CCCC[C@H]3C2c2ccc(OC)cc2)cc1 (some centres undefined) | . | . | . | . | .
O=C(CSc1nnc(C2CC2)n1Cc1ccccc1)Nc1ccc(N2CCCC2=O)cc1 | 44 | . | . | . | .
CCOC(=O)Cn1c(-c2ccc(Cl)cc2)ccc(C#N)c1=O | . | . | 31.4 | 30.3 | .
O=C(CN=C1NS(=O)(=O)c2ccccc21)Nc1ccccc1Cc1ccccc1 | . | . | . | . | .
O=C(NCc1ccccc1)C(c1ccc(F)cc1)N(C(=O)CCN1CCc2ccccc21)c1ccc2c(c1)OCO2 (centres undefined) | . | . | 40 | . | .
COc1nc(OC)nc(N2CCC(NC(=O)C(Cc3ccc(C)cc3)NC(C)=O)CC2)n1 (centres undefined) | . | . | . | 34 | .
CSc1nc2nc(C)c(C/C=C/c3ccccc3)c(=O)n2[nH]1 | / | . | . | 40 | .
OC(/C=C/c1c[nH]c2ccccc12)C(F)(F)F (centres undefined) | . | . | . | . | .
CCOC(=O)C1CCN(C(=O)c2ccc(C)c(S(=O)(=O)N3CCCCC3)c2)CC1 | . | . | . | . | .
Clc1ccc2[nH]c3c(NCCCN4CCOCC4)ncnc3c2c1 | . | . | . | . | .
Cc1ccccc1Cn1cc(SCC(=O)Nc2ccc3c(c2)OCCO3)c2ccccc21 | . | 50 | . | 35 | .
COc1ccc(C(=O)Nc2ccccc2C(=O)NC(Cc2ccc(O)cc2)C(=O)NNC(=O)c2ccccc2Cl)cc1 (centres undefined) | 82 | 75 | 59 | 69 | 62
NS(=O)(=O)c1ccc(CNS(=O)(=O)/C=C/c2ccccc2)cc1 | 86 | 57 | . | 78 | .
COc1cccc(-c2noc(NCc3ccc(F)cc3)n2)c1OC | . | . | . | . | .
O=C1c2ccccc2-n2c1nc1ccccc1c2=O | 50 | . | . | . | .
CC(C)(C)c1cc(C(=O)N2CCOCC2c2ccn[nH]2)n[nH]1 (centres undefined) | . | . | . | . | .
COc1ccc(CCNC(=O)CCn2c(=O)c3ccccc3n(Cc3ccccc3C#N)c2=O)cc1OC | . | . | . | . | .
CCOc1ccc(NCc2nc3ccccc3n2Cc2ccccc2)cc1 | . | . | 42 | . | .
CCOc1ccc(-c2cnc(NCc3cccc(C)c3)n2C)cc1 | . | . | 53.2 | . | .
COc1ccc(CCNC(=O)CCn2c(=O)c3ccccc3n(Cc3ccc(C)cc3)c2=O)cc1OC | 43 | . | . | 64 | .
COC(=O)C1CCN(C(=O)CC[C@H]2CNC(=O)[C@@H]3[C@@H](CCN3Cc3ccccn3)N2C)CC1 | . | / | . | / | .
O=[N+]([O-])c1ccc(NCC2COc3ccccc3O2)c(Cl)c1 (centres undefined) | . | 72 | . | . | .
Cc1ccc(Cc2cccc(C3CCCN3C(=O)Cc3c[nH]c4ccccc34)n2)cc1 (centres undefined) | . | . | . | . | .
Cc1ccc(Nc2nc(C(=O)NCc3ccccc3)cc3occc23)cc1 | 32 | . | . | . | .
